Source: PubChem BioAssay (EPA / NIEHS)
Records with an inconclusive call do not appear. Calls of active or inactive are those of the source. Rule for the calls, unless noted: active = hit-call score of the fitted dose curve at least 0.9, where 1 is the maximum; inactive = score below 0.9.

How the values were obtained:
[1] = ATG_CRE_CIS: Attagene CIS-FACTORIAL HepG2 Assay for human cAMP Responsive Element (CRE) binding protein 3 (AID 2282926); conditions: HepG2 CRE cis-reporter, Attagene multiplexed mRNA; actives raise or lower the signal
Method in brief: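 Endogenous transcription factor activity read via CRE-regulated reporter transcripts in transfected HepG2 cells. After 24 h exposure, RNA was reverse-transcribed, amplified, fluorescently labelled and sized by capillary electrophoresis; gain or loss fitted against DMSO.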

[2] = target: Aryl hydrocarbon receptor (Homo sapiens) (UniProt P35869); experiment: ATG_Ahr_CIS: Attagene CIS-FACTORIAL HepG2 Assay for human Aryl Hydrocarbon Receptor (Ahr) (AID 2282930); conditions: HepG2 AhR cis-factorial reporter transcription; actives raise or lower the signal
Chain of Aryl hydrocarbon receptor (Homo sapiens) (P35869 whole entry, looked up): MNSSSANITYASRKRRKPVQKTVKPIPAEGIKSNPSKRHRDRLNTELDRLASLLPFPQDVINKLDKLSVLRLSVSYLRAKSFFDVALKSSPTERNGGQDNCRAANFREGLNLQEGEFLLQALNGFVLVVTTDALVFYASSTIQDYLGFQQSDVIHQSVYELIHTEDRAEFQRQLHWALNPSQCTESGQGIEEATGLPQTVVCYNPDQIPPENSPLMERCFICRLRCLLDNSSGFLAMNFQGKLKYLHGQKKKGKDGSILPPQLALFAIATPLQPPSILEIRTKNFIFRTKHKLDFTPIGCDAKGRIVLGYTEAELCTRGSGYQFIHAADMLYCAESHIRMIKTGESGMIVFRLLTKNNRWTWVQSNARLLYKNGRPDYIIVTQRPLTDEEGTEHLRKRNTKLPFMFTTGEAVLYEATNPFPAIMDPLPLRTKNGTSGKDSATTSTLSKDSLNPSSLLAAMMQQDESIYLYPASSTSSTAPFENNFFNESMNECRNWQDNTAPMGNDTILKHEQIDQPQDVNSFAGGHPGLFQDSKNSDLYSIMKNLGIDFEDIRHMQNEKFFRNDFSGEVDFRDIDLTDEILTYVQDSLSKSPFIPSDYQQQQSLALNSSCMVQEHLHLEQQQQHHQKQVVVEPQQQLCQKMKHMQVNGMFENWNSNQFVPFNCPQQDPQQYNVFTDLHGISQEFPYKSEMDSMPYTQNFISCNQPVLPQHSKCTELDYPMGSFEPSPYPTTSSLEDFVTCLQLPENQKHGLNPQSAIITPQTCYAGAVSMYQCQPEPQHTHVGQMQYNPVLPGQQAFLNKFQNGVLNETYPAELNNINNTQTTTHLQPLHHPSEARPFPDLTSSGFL
Method in brief: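 Following 24 h of chemical dosing, transfected HepG2 liver cells with cis-driven reporter units were lysed for RNA; reporter mRNA was quantified via RT-PCR and capillary electrophoresis, and responses fitted bidirectionally from DMSO.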

[3] = target: Hepatocyte nuclear factor 3-beta (Homo sapiens) (UniProt Q9Y261); experiment: ATG_FoxA2_CIS: Attagene CIS-FACTORIAL HepG2 Assay for human Forkhead box A2 (FOXA2) (AID 2282942); conditions: HepG2 cis-reporter transcription factor activity, 24 h; actives raise or lower the signal
Chain of Hepatocyte nuclear factor 3-beta (Homo sapiens) (Q9Y261 whole entry, looked up): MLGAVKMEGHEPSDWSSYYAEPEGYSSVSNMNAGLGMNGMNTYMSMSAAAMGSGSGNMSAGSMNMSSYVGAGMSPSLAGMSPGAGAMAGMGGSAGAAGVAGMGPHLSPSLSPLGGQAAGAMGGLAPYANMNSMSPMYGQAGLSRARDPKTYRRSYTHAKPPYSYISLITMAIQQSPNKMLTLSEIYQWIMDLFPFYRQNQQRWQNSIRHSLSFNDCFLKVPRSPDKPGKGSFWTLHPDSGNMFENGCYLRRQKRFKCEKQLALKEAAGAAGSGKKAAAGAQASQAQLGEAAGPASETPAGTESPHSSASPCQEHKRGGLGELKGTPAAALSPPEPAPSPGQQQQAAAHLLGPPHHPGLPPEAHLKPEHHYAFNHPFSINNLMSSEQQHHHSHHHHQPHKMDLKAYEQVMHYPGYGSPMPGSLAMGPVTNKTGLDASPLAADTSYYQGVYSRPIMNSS
Method in brief: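 In transiently transfected human HepG2 cells, promoter-driven reporter mRNA levels after 24 h chemical exposure are determined via RT-PCR with capillary electrophoresis. DMSO serves as baseline for bidirectional fitting.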

[4] = target: Paired box protein Pax-6 (Homo sapiens) (UniProt P26367); experiment: ATG_Pax6_CIS: Attagene CIS-FACTORIAL HepG2 Assay for human Paired Box 6 (PAX6) (AID 2282956); conditions: HepG2 CIS-FACTORIAL PAX6 reporter transcription, RNA readout; actives raise or lower the signal
Chain of Paired box protein Pax-6 (Homo sapiens) (P26367 whole entry, looked up): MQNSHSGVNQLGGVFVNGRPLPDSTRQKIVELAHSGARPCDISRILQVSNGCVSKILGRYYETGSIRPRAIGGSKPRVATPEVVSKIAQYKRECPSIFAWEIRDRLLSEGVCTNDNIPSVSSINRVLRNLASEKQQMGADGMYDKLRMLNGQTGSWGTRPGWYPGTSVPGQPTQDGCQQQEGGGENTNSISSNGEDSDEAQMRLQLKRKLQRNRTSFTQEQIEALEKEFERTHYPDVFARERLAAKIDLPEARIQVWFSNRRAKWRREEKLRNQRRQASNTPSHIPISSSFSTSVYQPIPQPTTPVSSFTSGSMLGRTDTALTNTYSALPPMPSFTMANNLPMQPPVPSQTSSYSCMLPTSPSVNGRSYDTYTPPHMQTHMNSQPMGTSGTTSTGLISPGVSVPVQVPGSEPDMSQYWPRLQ
Method in brief: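 DMSO-referenced bidirectional fits of reporter mRNA fluorescence; HepG2 with transient cis-promoter MRTUs, 24 h post-dose, RT-PCR plus capillary electrophoresis detection.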

[5] = target: Transcription factor Sp1 (Homo sapiens) (UniProt P08047); experiment: ATG_Sp1_CIS: Attagene CIS-FACTORIAL HepG2 Assay for human Specificity Protein 1 (Sp1) (AID 2282961); conditions: HepG2 Sp1 cis-reporter transcription, actives raise or lower the signal
Chain of Transcription factor Sp1 (Homo sapiens) (P08047 whole entry, looked up): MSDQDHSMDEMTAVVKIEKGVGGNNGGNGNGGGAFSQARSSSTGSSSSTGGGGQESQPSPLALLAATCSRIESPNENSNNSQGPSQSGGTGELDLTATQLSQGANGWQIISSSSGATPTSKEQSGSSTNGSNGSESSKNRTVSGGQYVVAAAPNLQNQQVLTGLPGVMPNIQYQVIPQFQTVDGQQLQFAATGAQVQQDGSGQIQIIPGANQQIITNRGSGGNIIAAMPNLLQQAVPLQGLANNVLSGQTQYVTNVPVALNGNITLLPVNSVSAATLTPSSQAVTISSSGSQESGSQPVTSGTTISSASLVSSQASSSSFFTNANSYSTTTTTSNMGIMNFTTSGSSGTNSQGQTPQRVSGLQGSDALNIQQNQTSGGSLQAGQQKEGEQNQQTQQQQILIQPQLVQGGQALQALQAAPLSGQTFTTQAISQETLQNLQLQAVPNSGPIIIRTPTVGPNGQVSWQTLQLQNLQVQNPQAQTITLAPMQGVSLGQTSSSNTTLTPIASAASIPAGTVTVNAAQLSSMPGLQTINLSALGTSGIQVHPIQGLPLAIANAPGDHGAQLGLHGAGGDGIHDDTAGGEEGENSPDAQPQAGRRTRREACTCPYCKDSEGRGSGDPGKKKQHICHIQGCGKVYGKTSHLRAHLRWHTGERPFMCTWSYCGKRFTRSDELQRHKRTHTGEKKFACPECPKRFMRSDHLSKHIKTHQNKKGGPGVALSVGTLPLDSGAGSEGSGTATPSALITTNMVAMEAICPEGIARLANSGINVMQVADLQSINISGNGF
Method in brief: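 Sp1-driven reporter mRNA, read as capillary electrophoresis fluorescence after RT-PCR, in transiently transfected HepG2 cells dosed for 24 h; signal change in either direction relative to DMSO.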

[6] = ATG_SREBP_CIS: Attagene CIS-FACTORIAL HepG2 Assay for human Sterol Regulatory Element Binding (SREBP) (AID 2282962); conditions: HepG2 Attagene cis-factorial SREBP reporter, mRNA; actives raise or lower the signal
Method in brief: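 In this cis-format assay, HepG2 liver cells express reporters controlled by promoter elements responsive to native transcription factors. Exposure lasts 24 h; reporter mRNA fluorescence from capillary electrophoresis gives the signal, fitted bidirectionally against DMSO.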

[7] = target: Signal transducer and activator of transcription 3 (Homo sapiens) (UniProt P40763); experiment: ATG_STAT3_CIS: Attagene CIS-FACTORIAL HepG2 Assay for human Signal Transducer and Activator of Transcription 3 (STAT3) (AID 2282963); conditions: HepG2, Attagene cis-factorial STAT3 reporter transcription; actives raise or lower the signal
Method in brief: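 HepG2, MRTU-transfected, 24 h dosing. RNA → RT → PCR → FAM label → HpaI → CE. Bidirectional fit vs DMSO.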

[8] = ATG_TA_CIS: Attagene CIS-FACTORIAL HepG2 Assay for human TA Basal Promoter (AID 2282964); conditions: HepG2 Attagene CIS-factorial TA basal promoter reporter; actives raise or lower the signal
Method in brief: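 Fluorescence from labelled RT-PCR reporter fragments, separated by capillary electrophoresis, gives the signal. Cells: HepG2 transiently carrying multiple reporter units, 24 h chemical dosing. Gain or loss relative to DMSO.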

[9] = ATG_TCF_b_cat_CIS: Attagene CIS-FACTORIAL HepG2 Assay for human T-Cell-Factor with beta-catenin (TCF/b-cat) (AID 2282965); conditions: HepG2 TCF/beta-catenin cis-reporter transcription, actives raise or lower the signal
Method in brief: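 In this cis-format system, transfected HepG2 cells report endogenous transcription factor activity. Readout after 24 h exposure is reporter transcript abundance from RT-PCR and capillary electrophoresis, analysed for gain or loss of signal versus DMSO.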

[10] = ATG_TAL_CIS: Attagene CIS-FACTORIAL HepG2 Assay for human TAL Basal Promoter (AID 2282966); conditions: HepG2 Attagene cis-factorial TAL promoter reporter; actives raise or lower the signal;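 note: background control endpoint measuring basal TAL promoter reporter mRNA not a specific factor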
Method in brief: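 Background-control endpoint: basal TAL promoter reporter transcripts in transiently transfected HepG2, measured 24 h after dosing. Read-out by RT-PCR with fluorescent primer extension and capillary electrophoresis; gain or loss of signal fitted relative to DMSO.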

[11] = ATG_TGFb_CIS: Attagene CIS-FACTORIAL HepG2 Assay for human Transforming Growth Factor (TGF) (AID 2282967); conditions: HepG2 Attagene CIS TGFb reporter, mRNA transcription; actives raise or lower the signal
Method in brief: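 Bidirectional fitting relative to DMSO gave the endpoint. Underlying data: reporter mRNA from HepG2 cells carrying transiently transfected cis-regulated reporter constructs, harvested 24 h after dosing and analyzed by RT-PCR and capillary electrophoresis.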

[12] = ATG_M_32_TRANS: Attagene TRANS-FACTORIAL HepG2 Assay for M32 Transcription Factor (Internal Marker) (AID 2282984; active = hit-call score of the fitted dose curve at least 0.9, where 1 is the maximum); conditions: HepG2 Attagene TRANS M32 internal marker reporter
Method in brief: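 After 24 h dosing of transfected HepG2 cells, total RNA was reverse-transcribed, reporter sequences PCR-amplified, 6-FAM labelled by primer extension and HpaI-digested before capillary electrophoresis. Signal increase over DMSO was fitted.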

[13] = target: Transcriptional activator Myb (Homo sapiens) (UniProt P10242); experiment: ATG_Myb_CIS: Attagene CIS-FACTORIAL HepG2 Assay for human Myeloblastosis (Myb) Proto-Oncogene Transcription Factor (AID 2282986); conditions: HepG2 Attagene CIS-FACTORIAL Myb reporter transcription; actives raise or lower the signal
Chain of Transcriptional activator Myb (Homo sapiens) (P10242 whole entry, looked up): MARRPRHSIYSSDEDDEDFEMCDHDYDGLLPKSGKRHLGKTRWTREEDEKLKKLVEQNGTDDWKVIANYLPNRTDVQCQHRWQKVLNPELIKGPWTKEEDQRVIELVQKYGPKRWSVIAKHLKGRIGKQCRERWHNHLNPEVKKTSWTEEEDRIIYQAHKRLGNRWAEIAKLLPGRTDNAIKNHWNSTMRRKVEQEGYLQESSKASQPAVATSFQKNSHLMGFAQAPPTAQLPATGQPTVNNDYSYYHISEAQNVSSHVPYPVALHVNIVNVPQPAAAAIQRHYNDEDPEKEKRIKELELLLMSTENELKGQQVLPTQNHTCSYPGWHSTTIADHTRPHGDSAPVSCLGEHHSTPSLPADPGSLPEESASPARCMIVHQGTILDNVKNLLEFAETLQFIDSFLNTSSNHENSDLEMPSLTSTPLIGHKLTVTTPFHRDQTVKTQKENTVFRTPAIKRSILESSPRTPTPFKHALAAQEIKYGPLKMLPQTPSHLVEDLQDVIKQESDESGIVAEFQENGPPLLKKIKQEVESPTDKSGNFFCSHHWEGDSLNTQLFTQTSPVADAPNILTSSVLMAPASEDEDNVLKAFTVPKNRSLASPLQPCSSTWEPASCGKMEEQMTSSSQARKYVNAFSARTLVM
Method in brief: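 Fluorescence signals from capillary electrophoresis of RT-PCR-amplified reporter cDNA give the read-out. Cells: HepG2 transfected with multiple cis-regulated reporter units. Exposure lasts 24 hours; DMSO defines baseline for gain or loss of signal.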

[14] = target: Nuclear respiratory factor 1 (Homo sapiens) (UniProt Q16656); experiment: ATG_NRF1_CIS: Attagene CIS-FACTORIAL HepG2 Assay for human Nuclear Respiratory Factor 1 (NRF1) Orphan Gene (AID 2282987); conditions: HepG2 NRF1 cis-element reporter, Attagene multiplex; actives raise or lower the signal
Chain of Nuclear respiratory factor 1 (Homo sapiens) (Q16656 whole entry, looked up): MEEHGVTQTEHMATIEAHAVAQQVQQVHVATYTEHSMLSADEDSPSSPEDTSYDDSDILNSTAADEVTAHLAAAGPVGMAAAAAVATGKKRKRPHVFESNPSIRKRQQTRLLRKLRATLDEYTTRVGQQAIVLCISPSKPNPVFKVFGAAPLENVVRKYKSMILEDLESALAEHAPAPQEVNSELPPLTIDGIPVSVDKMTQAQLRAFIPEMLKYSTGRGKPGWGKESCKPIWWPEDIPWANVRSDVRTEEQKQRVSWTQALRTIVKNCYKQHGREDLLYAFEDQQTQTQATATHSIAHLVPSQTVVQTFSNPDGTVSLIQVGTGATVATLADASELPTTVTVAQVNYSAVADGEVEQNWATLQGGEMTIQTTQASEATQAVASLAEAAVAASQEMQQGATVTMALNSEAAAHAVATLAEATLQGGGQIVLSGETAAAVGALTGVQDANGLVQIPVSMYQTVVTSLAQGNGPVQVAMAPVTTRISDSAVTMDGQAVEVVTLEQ
Method in brief: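 Transcriptional reporter readout, one component of a 52-endpoint multiplexed HepG2 panel. Exposure 24 h; mRNA detected via RT-PCR and fluorescent capillary electrophoresis; fitting in both directions against DMSO.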

[15] = ATG_NFI_CIS: Attagene CIS-FACTORIAL HepG2 Assay for human Nuclear Factor I (NFI) (AID 2282989); conditions: HepG2 cis-regulatory reporter, NFI response element transcription; actives raise or lower the signal
Method in brief: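 Cells: human liver HepG2, transiently transfected with promoter-regulated reporter transcription units. Exposure 24 h. Detection: fluorescent RT-PCR products separated by capillary electrophoresis, normalised to DMSO negative control.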

[16] = ATG_NF_kB_CIS: Attagene CIS-FACTORIAL HepG2 Assay for human Nuclear Factor Kappa B (NF-kB) (AID 2282991); conditions: HepG2 Attagene cis-factorial NF-kB reporter mRNA; actives raise or lower the signal
Method in brief: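 HepG2, transient multi-reporter transfection, cis promoter elements (endogenous TFs). 24 h exposure. Total RNA → RT → PCR → 6-FAM label → HpaI → CE. Gain/loss vs DMSO.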

[17] = ATG_Oct_MLP_CIS: Attagene CIS-FACTORIAL HepG2 Assay for human Octamer-Binding Transcription Factor (Oct) (AID 2282993); conditions: HepG2 Attagene cis-factorial Oct reporter, mRNA; actives raise or lower the signal
Method in brief: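 HepG2, transient MRTU transfection, cis promoter elements; 24 h dosing; RT-PCR/CE fluorescence read-out of reporter mRNA; fit both directions vs DMSO.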

[18] = target: X-box-binding protein 1 (Homo sapiens) (UniProt P17861); experiment: ATG_Xbp1_CIS: Attagene CIS-FACTORIAL HepG2 Assay for human X-box Binding Protein 1 (XBP1) (AID 2282972); conditions: HepG2 XBP1 cis-element reporter, Attagene multiplex; actives raise or lower the signal
Chain of X-box-binding protein 1 (Homo sapiens) (P17861 whole entry, looked up): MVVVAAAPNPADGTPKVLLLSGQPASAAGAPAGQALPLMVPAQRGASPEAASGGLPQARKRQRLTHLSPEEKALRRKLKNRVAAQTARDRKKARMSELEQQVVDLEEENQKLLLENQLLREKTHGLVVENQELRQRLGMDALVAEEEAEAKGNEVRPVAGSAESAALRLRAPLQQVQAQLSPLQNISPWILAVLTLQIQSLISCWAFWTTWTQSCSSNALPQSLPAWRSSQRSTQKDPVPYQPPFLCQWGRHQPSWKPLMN
Method in brief: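 Changes in reporter transcript abundance, read by RT-PCR and capillary electrophoresis, reflect endogenous transcription factor activity. Transfected HepG2 cells received compound for 24 hours; DMSO defined baseline for bidirectional analysis.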

[19] = target: Myc proto-oncogene protein (Homo sapiens) (UniProt P01106); experiment: ATG_Myc_CIS: Attagene CIS-FACTORIAL HepG2 Assay for human Myelocytomatosis (Myc) Proto-Oncogene Transcription Factor (AID 2282990); conditions: HepG2, Attagene cis-reporter transcription factor activity; actives raise or lower the signal
Chain of Myc proto-oncogene protein (Homo sapiens) (P01106 whole entry, looked up): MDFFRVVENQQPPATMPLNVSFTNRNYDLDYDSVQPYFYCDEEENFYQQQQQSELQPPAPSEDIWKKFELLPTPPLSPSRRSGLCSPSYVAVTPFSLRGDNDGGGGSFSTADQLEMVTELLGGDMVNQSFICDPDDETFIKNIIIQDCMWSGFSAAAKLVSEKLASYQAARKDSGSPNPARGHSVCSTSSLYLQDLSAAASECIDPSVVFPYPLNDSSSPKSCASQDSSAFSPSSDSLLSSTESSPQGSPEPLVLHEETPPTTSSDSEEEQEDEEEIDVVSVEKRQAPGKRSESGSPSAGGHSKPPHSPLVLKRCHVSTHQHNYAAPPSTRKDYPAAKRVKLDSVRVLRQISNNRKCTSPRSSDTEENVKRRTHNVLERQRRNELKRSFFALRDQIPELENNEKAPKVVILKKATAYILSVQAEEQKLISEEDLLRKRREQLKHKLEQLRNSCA
Method in brief: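 DMSO-normalised, bidirectionally fitted reporter mRNA signal. HepG2 cells transfected with cis reporter constructs, treated 24 h; transcripts detected by RT-PCR, 6-FAM primer extension and CE.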

[20] = ATG_VDRE_CIS: Attagene CIS-FACTORIAL HepG2 Assay for human Vitamin D Receptor Element (VDRE) (AID 2282968); conditions: HepG2 VDRE cis-reporter transcription, actives raise or lower the signal
Method in brief: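 Steps: transfect HepG2 with multiple reporter transcription units; dose chemicals 24 h; isolate RNA; RT-PCR; label with 6-FAM primer extension; HpaI digest; capillary electrophoresis. Curves fitted both directions against DMSO.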

Measured: AC50

CC(Cc1ccc(C(C)(C)C)cc1)CN1C[C@@H](C)O[C@@H](C)C1 (some centres not stated)
active: [2] 33.4 µM | [16] 21 µM
not listed: [18] | [19] | [20]
inactive: all other assays above

O=S(=O)(O)O
not listed: [3] | [4] | [12] | [16] | [20]
inactive: all other assays above

CC(C)CCCCCCCOC(=O)c1ccccc1C(=O)OCCCCCCCC(C)C
not listed: [16] | [18]
inactive: all other assays above

COc1ccc(CO)cc1
not listed: [4] | [16] | [18]
inactive: all other assays above

C[N+](=O)[O-]
inactive: all assays above

Cc1ccc(C)c2ccccc12
active: [2] 27.7 µM
not listed: [16]
inactive: all other assays above

CC(C)(C)C(O)C(Oc1ccc(-c2ccccc2)cc1)n1cncn1 (configuration not stated)
active: [6] 12.7 µM | [8] 33.4 µM | [9] 51.8 µM | [11] 672 nM | [20] 9 µM
not listed: [3] | [4]
inactive: all other assays above

CC(=O)/C=C/c1ccccc1
active: [20] 31.6 µM
not listed: [4] | [19]
inactive: all other assays above
